Only some compounds are listed: those with a hit (about 2% of all), similar ones and a draw of the others.
NR1D1 modulator: modulates human Rev-erb alpha binding to DNA | Rev-erbα–FITC-DNA binding, fluorescence polarization, 90 min | 0.79% of 370,000 active | activity, % at 10 µM | P20393;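 active = activity above about 14%, limit read from the data; passing the limit was not always enough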;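 note: 0% = DMSO wells with 35 nM protein and 100% = DMSO wells with 750 nM protein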
VLA-4 inh: inhibition in a human VLA-4 binding assay. P13612. VLA-4 expressing cells, ligand binding flow cytometry. inhibition, % (about 7 µM as worked out from the volumes in the protocol). 0.2% of 330,000 active; in the data active = inhibition above about 50%
Granule exo inh: lytic granule exocytosis inhibition | TALL-104 LAMP-1 surface exposure, flow cytometry; cells stimulated with thapsigargin and PMA | 0.66% of 360,000 active | AID 651702 | inhibition, % at 10 µM;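 active = inhibition above about 55%, limit read from the data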
ABCB6 inh MLPCN: inhibitors of human ABC transporter ABCB6 | K562-ABCB6 porphyrin accumulation, flow cytometry, 1 h; stronger effect = lower value | Q9NP58 | 0.19% of 360,000 active | fluorescence ratio to DMSO, % at 10 µM;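 active = fluorescence ratio to DMSO below 75%, the collection mean minus 3 SD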;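 note: signal is porphyrin accumulated inside mitochondria; 100% equals median channel fluorescence of DMSO control wells; lower ratio means ABCB6 inhibition with less porphyrin fluorescence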
Target sequence (Q9NP58 whole entry, looked up): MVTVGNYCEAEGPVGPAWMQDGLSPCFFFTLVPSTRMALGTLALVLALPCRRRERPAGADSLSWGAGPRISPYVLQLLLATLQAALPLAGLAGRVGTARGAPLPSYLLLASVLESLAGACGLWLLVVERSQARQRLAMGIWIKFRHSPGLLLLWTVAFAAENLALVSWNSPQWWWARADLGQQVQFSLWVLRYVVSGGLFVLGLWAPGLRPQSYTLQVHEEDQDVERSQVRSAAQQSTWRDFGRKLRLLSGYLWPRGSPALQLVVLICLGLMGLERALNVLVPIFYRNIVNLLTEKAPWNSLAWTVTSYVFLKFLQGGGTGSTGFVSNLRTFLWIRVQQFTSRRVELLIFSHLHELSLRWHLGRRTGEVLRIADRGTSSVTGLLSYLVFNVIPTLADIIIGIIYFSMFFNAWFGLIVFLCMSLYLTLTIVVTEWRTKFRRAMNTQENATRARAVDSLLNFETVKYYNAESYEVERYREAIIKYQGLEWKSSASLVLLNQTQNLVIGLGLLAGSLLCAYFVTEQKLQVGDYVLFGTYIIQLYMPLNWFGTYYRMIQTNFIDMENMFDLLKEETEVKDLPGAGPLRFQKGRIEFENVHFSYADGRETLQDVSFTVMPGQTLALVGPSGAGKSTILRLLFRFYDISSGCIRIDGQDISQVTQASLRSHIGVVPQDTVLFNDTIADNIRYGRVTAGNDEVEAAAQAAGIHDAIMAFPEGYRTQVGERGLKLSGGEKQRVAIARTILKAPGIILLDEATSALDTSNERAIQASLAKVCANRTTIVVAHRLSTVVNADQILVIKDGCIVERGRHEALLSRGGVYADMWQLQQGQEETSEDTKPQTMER
PG9 binder: small molecules binding HIV-1 gp120 antibody PG9 | AID 624416 | inhibition, % at 6.7 µM | 0.43% of 360,000 active | TR-FRET gp120-PG9 antibody binding; in the data active = inhibition above about 8.5%
Exocytosis CP01: blocks lytic granule exocytosis; shares compounds with Granule exo inh; TALL-104 cells, LAMP-1 externalization, flow cytometry; stimulated with PMA plus thapsigargin; inhibition, % at 10 µM; 11% of 1,500 active; in the data active = inhibition above about 60%;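 note: 0% = stimulated vehicle wells and 100% = unstimulated wells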
Numbers without * were called inactive.

What do the screens show for `O=C(c1ccco1)N1CCN(c2ccnc3cc(Cl)ccc23)CC1`?
NR1D1 modulator: 0; VLA-4 inh: 11; Granule exo inh: -3; ABCB6 inh MLPCN: 89; PG9 binder: -1

What do the screens show for `COc1cc(CNC(C)c2ccccc2)cc(Br)c1OCc1ccccc1` (configuration not stated)?
NR1D1 modulator: 1; VLA-4 inh: 20; Granule exo inh: 88*; ABCB6 inh MLPCN: 93; PG9 binder: -1; Exocytosis CP01: -1

What do the screens show for `O=S(=O)(c1ccccc1F)N1CCN(CC(O)c2ccccc2)CC1` (configuration not stated)?
NR1D1 modulator: -3; VLA-4 inh: 0; Granule exo inh: 80*; ABCB6 inh MLPCN: 97; PG9 binder: -3; Exocytosis CP01: -4

How did CN1CCN(c2ccc3c(c2)Oc2ccccc2CN(Cc2cn(Cc4ccc(C(F)(F)F)cc4)nn2)S3(=O)=O)CC1 do in these assays?
NR1D1 modulator: 2

What do the screens show for `C#CCN(C[C@H]1[C@H](OC(=O)Nc2c(C)noc2C)[C@H](OC(=O)Nc2c(C)noc2C)CN(C(=O)OC(C)C)N1C(=O)OC(C)C)S(=O)(=O)c1ccc(C)cc1`?
NR1D1 modulator: -5; PG9 binder: -3

Results for COc1cccc2nc3c(C(=O)NCCN(C)C)cccc3cc12 ?
NR1D1 modulator: 13; Granule exo inh: 16; ABCB6 inh MLPCN: 101; PG9 binder: -14

What do the screens show for `CCCc1cc2c(OC)ccc(O)c2c(=O)n1C`?
NR1D1 modulator: -4; PG9 binder: 0

How did Cc1ccc(S(=O)(=O)N2c3ccccc3C[C@H]2CCC(=O)c2ccccc2)cc1 do in these assays?
NR1D1 modulator: 0

How did COc1cccc(CN2CCC(C(=O)Nc3ccc(-c4cccc(C)c4)cc3)CC2)c1O do in these assays?
NR1D1 modulator: 5; VLA-4 inh: 5; Granule exo inh: 74*; ABCB6 inh MLPCN: 95; PG9 binder: -1; Exocytosis CP01: 3

How did COc1ccc(CC(=O)Nc2cccc(C(C)=O)c2)cc1S(=O)(=O)N1CCOCC1 do in these assays?
NR1D1 modulator: -6; VLA-4 inh: 8; Granule exo inh: 100*; ABCB6 inh MLPCN: 93; PG9 binder: 0; Exocytosis CP01: -2

What do the screens show for `Clc1nc(CN2CCCCC2)nc2sc3c(c12)CCCC3`?
NR1D1 modulator: 0; VLA-4 inh: 12; Granule exo inh: 98*; ABCB6 inh MLPCN: 100; PG9 binder: 0; Exocytosis CP01: -12

Results for CC(C)=CCN1C(=O)[C@]2(OCCC=C[C@H]2C)c2c(Br)cccc21 ?
NR1D1 modulator: 2; PG9 binder: -2

What do the screens show for `O=C1CC(N2CCN(Cc3ccccc3)CC2)C(=O)N1` (configuration not stated)?
NR1D1 modulator: -3; VLA-4 inh: 9; Granule exo inh: 3; ABCB6 inh MLPCN: 99; PG9 binder: 1

What do the screens show for `C/C(=C(/CCOC(=O)C(C)C)SS/C(CCOC(=O)C(C)C)=C(\C)N(C=O)Cc1cnc(C)nc1N)N(C=O)Cc1cnc(C)nc1N`?
NR1D1 modulator: 3

How did CC(=O)Nc1cc(-c2ccccc2N(C)C)cn2c(-c3ccccc3)cnc12 do in these assays?
NR1D1 modulator: 10; Granule exo inh: 18; ABCB6 inh MLPCN: 98; PG9 binder: -2

What do the screens show for `COC(=O)[C@]12C[C@H](CC(=O)NCc3ccccc3)C(=O)N(Cc3ccco3)C1=C[C@H](C(C)C)O[C@@H]2C1CC1`?
NR1D1 modulator: -1

How did COc1ccccc1N(CC(=O)NCCc1ccccc1)C(=O)CCC(=O)Nc1cc(C)ccn1 do in these assays?
NR1D1 modulator: 4; VLA-4 inh: 1; Granule exo inh: 62*; ABCB6 inh MLPCN: 90; PG9 binder: -2; Exocytosis CP01: -14

How did Cc1cccc2c1-c1sc(C(=O)NCCCN3CCCC(C)C3)cc1CO2 (configuration not stated) do in these assays?
NR1D1 modulator: -4; VLA-4 inh: 10; Granule exo inh: 85*; ABCB6 inh MLPCN: 97; PG9 binder: -1; Exocytosis CP01: -2

Results for COc1ccc(CCNCc2ccc(OCc3ccccc3)cc2)cc1 ?
NR1D1 modulator: 3; VLA-4 inh: 11; Granule exo inh: 85*; ABCB6 inh MLPCN: 98; PG9 binder: -1; Exocytosis CP01: 57

Compound activity (PubChem BioAssay)
